Source: PubChem BioAssay (EPA / NIEHS)
Inconclusive results are not listed. Active and inactive are the calls of the source. How the source made its calls, unless noted: active means hit-call score of the fitted dose curve at least 0.9, where 1 is the maximum; inconclusive means response in the unintended direction; inactive means score below 0.9.

Columns and labels:
[1] = Tanguay_ZF_120hpf_OTIC_legacy: (Legacy) Oregon State University Tanguay Lab 120 Hour Post-fertilization zebrafish Assay for Otic Vesicle Malformation (AID 2283639)
Method in brief: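 Statically exposed wild-type 5D zebrafish embryos, kept sealed and dark at 28C through 120 hours post fertilization, were examined by brightfield microscopy for otic vesicle defects. Responses were recorded as present or absent and analysed relative to DMSO.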

[2] = Tanguay_ZF_120hpf_PE_legacy: (Legacy) Oregon State University Tanguay Lab 120 Hour Post-fertilization zebrafish Assay for Pericardial Edema (AID 2283640);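 on AC50: potency for increased incidence of pericardial edema versus DMSO baseline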
Method in brief: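 Embryos from wild-type 5D adults were staged, then dosed in 0.64% DMSO. They were kept sealed in the dark at 28C until 120 hpf. Pericardial edema was then recorded as present or absent.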

[3] = Tanguay_ZF_120hpf_SOMI_legacy: (Legacy) Oregon State University Tanguay Lab 120 Hour Post-fertilization zebrafish Assay for Somite Malformation (AID 2283647)
Method in brief: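 Read-out: presence or absence of somite malformation in 120 hpf larvae, gain-of-signal relative to DMSO baseline. Embryos lacked chorion (pronase, 4 hpf) and were exposed statically from 6 hpf at 28C; dead larvae not scored.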

[4] = Tanguay_ZF_120hpf_PFIN_legacy: (Legacy) Oregon State University Tanguay Lab 120 Hour Post-fertilization zebrafish Assay for Pectoral Fin Malformation (AID 2283648);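 further: each larva judged yes or no for fin defect by brightfield with dead larvae skipped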
Method in brief: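 Binary pectoral fin malformation call at 120 hpf by brightfield microscopy; 5D wild-type zebrafish, chorion removed at 4 hpf, one embryo per well from 6 hpf, static exposure at 28C; DMSO (0.64% final) as baseline.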

[5] = Tanguay_ZF_120hpf_CIRC_legacy: (Legacy) Oregon State University Tanguay Lab 120 Hour Post-fertilization zebrafish Assay for Circulatory Malformation (AID 2283651)
Method in brief: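 Embryos are dechorionated at 4 hpf, plated one per well at 6 hpf, then held under static exposure at 28C until 120 hpf. Malformations are recorded as binary calls; mortality excludes other endpoints.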

[6] = Tanguay_ZF_120hpf_NC_legacy: (Legacy) Oregon State University Tanguay Lab 120 Hour Post-fertilization zebrafish Assay for Notochord and Tail Malformation (AID 2283656)
Method in brief: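 Binary scoring of notochord distortion by brightfield microscopy; embryos dying were not scored. Wild-type Tropical 5D embryos, chorion removed, exposed singly and statically from 6 to 120 hpf, 28C, sealed, 0.64% DMSO.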

[7] = Tanguay_ZF_120hpf_TR_legacy: (Legacy) Oregon State University Tanguay Lab 120 Hour Post-fertilization zebrafish Assay for Touch Response (AID 2283667)
Method in brief: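 Binary touch-response call at 120 hpf, analysed as gain of signal versus DMSO baseline. Wild-type 5D larvae, static exposure at 28C, 0.64% DMSO final; 5uM trimethyltin chloride as positive control.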

[8] = Tanguay_ZF_120hpf_BRAI_legacy: (Legacy) Oregon State University Tanguay Lab 120 Hour Post-fertilization zebrafish Assay for Brain Malformation (AID 2283641)
Method in brief: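 Wild-type 5D larvae, static waterborne exposure to 120 hpf, 28C, 0.64% v/v DMSO. Brightfield scoring of brain defects, binary; dead embryos excluded. Positive ctrl 5uM trimethyltin chloride.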

[9] = Tanguay_ZF_120hpf_CFIN_legacy: (Legacy) Oregon State University Tanguay Lab 120 Hour Post-fertilization zebrafish Assay for Caudal Fin Malformation (AID 2283649)
Method in brief: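 Binary presence or absence of caudal fin malformation at 120 hpf, read by brightfield microscopy, with DMSO as baseline. Larvae came from 5D wild-type embryos exposed statically from 6 hpf at 28C after pronase dechorionation.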

[10] = read-out: xenobiotic metabolism (CYP1A2), CYP1A2 (gene 1544); test: CLD_CYP1A2_6hr: CellzDirect (CLD) Gene Expression Assay for xenobiotic metabolism (CYP1A2) at 6 hours (AID 2283663);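 on AC50: potency is for induction meaning a rise in mRNA above DMSO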
Method in brief: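 mRNA levels quantified by quantitative nuclease protection assay with chemiluminescence, 6 h after dosing human primary hepatocyte cultures (two donors) across several concentrations, vehicle 0.2% DMSO. Induction fitted upward versus DMSO; phase-contrast cytotoxicity annotated.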

[11] = Tanguay_ZF_120hpf_SWIM_legacy: (Legacy) Oregon State University Tanguay Lab 120 Hour Post-fertilization zebrafish Assay for Swim Bladder Malformation (AID 2283654);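 further: swim bladder malformation in each larva scored yes or no under brightfield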
Method in brief: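 Tropical 5D embryos dechorionated at 4 hpf; 1 embryo/well from 6 hpf; static, sealed, dark exposure at 28C until 120 hpf; final DMSO 0.64%; 5uM trimethyltin chloride positive control; swim bladder defect recorded yes/no; dead embryos not scored.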

[12] = tested on: Thyroperoxidase (TPO), gene 54314; test: CCTE_Simmons_AUR_rTPO: CCTE's Amplex UltraRed Assay for Thyroperoxidase (TPO) Inhibition, Simmons Lab (AID 2283662);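 on AC50: potency for loss of signal meaning inhibition of peroxidase activity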
Method in brief: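 Rat thyroid microsomal TPO + 25 uM AUR in 200 mM K phosphate; cpd 5 nM–87.5 uM [final], 8 conc, 0.5% DMSO; 300 uM H2O2 starts rxn; 37C dark 30 min; endpoint FI 544/590 nm; n=3.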

[13] = CCTE_Simmons_CellTiterGLO_HEK293T: Viability Assessment in CCTE's Assays for Thyroperoxidase (TPO) Inhibition, Simmons Lab (AID 2283665);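 on AC50: cells exposed to compound for 24 h before readout; actives reduce ATP signal below DMSO vehicle meaning cytotoxicity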
Method in brief: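 Cells were seeded overnight, then exposed to an eight-point series up to 87.5 uM final for 24 hours. CellTiter-Glo reagent was added and luminescence read after 20 min, giving ATP-based viability versus DMSO.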

[14] = Tanguay_ZF_120hpf_PIG_legacy: (Legacy) Oregon State University Tanguay Lab 120 Hour Post-fertilization zebrafish Assay for Pigmentation Malformation (AID 2283650)
Method in brief: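 Brightfield scoring of pigmentation malformation at 120 hpf, recorded as binary present/absent per larva. Exposure: dechorionated 5D wild-type embryos, one per well, static from 6 hpf at 28C, final DMSO 0.64% (vol/vol). Dead embryos not scored.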

[15] = Tanguay_ZF_120hpf_TRUN_legacy: (Legacy) Oregon State University Tanguay Lab 120 Hour Post-fertilization zebrafish Assay for Truncated Body (AID 2283655)
Method in brief: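 Truncated body is recorded as a binary endpoint at 120 hpf by brightfield imaging of wild-type 5D larvae. Exposure runs statically from 6 hpf at 28C with 0.64% DMSO; embryos dying earlier are not scored.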

[16] = read-out: solute carrier (SLC22A6), SLC22A6 (gene 9356); test: LTEA_HepaRG_SLC22A6: Life Technologies and Expression Analysis (LTEA) Assay for solute carrier (SLC22A6) using HepaRG (AID 2283653; active means hit-call score of the fitted dose curve at least 0.9, where 1 is the maximum; inactive means score below 0.9); conditions: mRNA level, 48 h; actives raise or lower the signal
Method in brief: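 Read-out is SLC22A6 transcript level by qRT-PCR, normalised to three housekeeping genes and fitted for gain or loss relative to 0.5% DMSO vehicle. Human HepaRG cells received chemicals at up to 100 uM for 48 h.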

[17] = read-out: solute carrier (SLC10A1), SLC10A1 (gene 6554); test: LTEA_HepaRG_SLC10A1: Life Technologies and Expression Analysis (LTEA) Assay for solute carrier (SLC10A1) using HepaRG (AID 2283657; active means hit-call score of the fitted dose curve at least 0.9, where 1 is the maximum; inactive means score below 0.9); conditions: mRNA level, 48 h; actives raise or lower the signal
Method in brief: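 HepaRG, 48 h exposure, 8-pt half-log curve from 100 uM in 0.5% DMSO, duplicates. Read-out: TaqMan qRT-PCR of SLC10A1 mRNA, normalized to three housekeeping genes. Gain/loss fit vs DMSO baseline.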

[18] = read-out: matrix metalloproteinase-1 (MMP1), MMP1 (gene 4312); test: LTEA_HepaRG_MMP1: Life Technologies and Expression Analysis (LTEA) Assay for matrix metalloproteinase-1 (MMP1) using HepaRG (AID 2283658; active means hit-call score of the fitted dose curve at least 0.9, where 1 is the maximum; inactive means score below 0.9); conditions: mRNA level, 48 h; actives raise or lower the signal
Method in brief: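 HepaRG, ~100,000 cells/well, 48 h pre-culture; serum-free induction medium; test chemical 8 conc (max 100 uM, half-log), duplicate, 48 h; 0.5% DMSO; qRT-PCR MMP1, housekeeping-normalized; gain/loss fit vs DMSO.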

[19] = read-out: kallikrein-3 (KLK3), KLK3 (gene 354); test: LTEA_HepaRG_KLK3: Life Technologies and Expression Analysis (LTEA) Assay for kallikrein-3 (KLK3) using HepaRG (AID 2283652; active means hit-call score of the fitted dose curve at least 0.9, where 1 is the maximum; inactive means score below 0.9); conditions: mRNA level, 48 h; actives raise or lower the signal
Method in brief: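 KLK3 transcript levels were measured by TaqMan qRT-PCR with normalisation to three housekeeping genes. HepaRG cultures received chemicals for 48 h at up to 100 uM (half-log, 8 points, 0.5% DMSO vehicle), fitted in both directions against DMSO.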

Measured: AC50

CCCCOC(=O)C(C)Oc1ccc(Oc2ccc(C(F)(F)F)cn2)cc1 (centres undefined)
inactive: [1] | [2] | [3] | [4] | [5] | [6] | [7]

CCCOC(=O)NCCCN(C)C
inactive: [2] | [8] | [3] | [9] | [5] | [6] | [10] | [7]

CCCOC(=O)c1ccc(C(=O)OCCC)nc1
inactive: [1] | [2] | [6] | [12] | [13] | [7]
active: [11] 1.97 µM

CCOC(=O)c1ccc(O)cc1
inactive: [2] | [8] | [9] | [5] | [6] | [7]

CC(C)(C)[C@@H](O)[C@@H](Cc1ccc(Cl)cc1)n1cncn1
active: [2] 45.9 µM
inactive: [8] | [3] | [9] | [5] | [6] | [7]

CCOC(=O)COc1cc(-n2ncc(C(F)(F)F)c(C)c2=O)c(F)cc1Cl
inactive: [1] | [2] | [3] | [4] | [9] | [5] | [6] | [10] | [7]

OB(O)O
inactive: [2] | [8] | [3] | [9] | [14] | [5] | [6] | [7]

C[C@]12C[C@H](O)[C@H]3[C@@H](CCC4=CC(=O)CC[C@@]43C)[C@@H]1CC[C@@H]2C(=O)CO
inactive: [1] | [2] | [3] | [9] | [5] | [6] | [7]

O=C(Nc1ccc([N+](=O)[O-])cc1Cl)c1cc(Cl)ccc1O
inactive: [1] | [2] | [4] | [9] | [6]
active: [12] 3.56 µM | [13] 5.34 µM

CC(=O)S[C@@H]1CC2=CC(=O)CC[C@]2(C)[C@H]2CC[C@@]3(C)[C@@H](CC[C@@]34CCC(=O)O4)[C@H]12
inactive: [1] | [9] | [5] | [15] | [6]

COC(=O)c1ccc(I)cc1S(=O)(=O)NC(=O)Nc1nc(C)nc(OC)n1
inactive: [2] | [8] | [3] | [9] | [5] | [6]

C#CCOC(=O)[C@@H](C)Oc1ccc(Oc2ncc(Cl)cc2F)cc1
inactive: [1] | [2] | [3] | [7]

CCCCC(CC)COC(=O)c1ccccc1C(=O)O (centres undefined)
inactive: [2] | [8] | [5] | [11] | [6]

C#C[C@]1(O)CC[C@H]2[C@@H]3CCC4=CC(=O)CC[C@@H]4[C@H]3CC[C@@]21CC
inactive: [1] | [8] | [3] | [9] | [11] | [6]

COCCO
inactive: [1] | [2] | [3] | [9] | [5] | [16] | [6] | [17] | [18] | [7]

COC(=O)c1cccc(C)c1S(=O)(=O)NC(=O)Nc1nc(OCC(F)(F)F)nc(N(C)C)n1
active: [10] 5.98 µM

COC(=O)c1ccccc1C(=O)O
inactive: [2] | [8] | [3] | [9] | [5] | [19] | [16] | [6] | [17] | [18] | [7]
